Hits are enriched below; roughly 4.3% of the tested compounds scored in any of these assays.
Giardia killer – Giardia lamblia killing; Giardia lamblia trophozoite viability; activity change, % at 7.66 µM, hits read low; 0.15% of 340,000 active; AID 540267; in the data active means activity change below about -80%; inconclusive means between about -30% and that limit;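 further: parasites exposed to compound for two days anaerobically before the ATP read; on the % scale 0 is the no-effect control and ±100 the full control effect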
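ATP-content bioluminescence gauges trophozoite survival. Cells (100/well) receive compound and incubate anaerobically for 48 hrs at 37 deg C; detection reagent follows for 15-30 min at room temperature.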
uPA generation – cell surface uPA generation inhibition; cell surface uPA generation assay, qHTS; Potency, µM (top dose mostly 38.3 µM), for the others: top-dose activity change, negative = inhibition, hits mostly inhibitors; 0.31% of 330,000 active; active means well fitted inhibition curve with a large enough effect; inconclusive means small, poorly fitted or top-dose-only effect; inactive means no such curve, though single readings can be large or run the other way; tested in mouse RAW 264.7 cells; further: potency means the concentration at half of the fitted maximal effect; on the % scale 0 is the no-effect control and ±100 the full control effect; nearly all actives have a fitted effect of over 55% in size
SW480 rereplic – DNA re-replication induction in SW480 cells; SW480 DNA re-replication, Hoechst DNA content imaging, 48 h; Potency, µM (doses to about 46.1 µM), without a hit: top-dose re-replication activation, usual class: activators; 1.8% of 340,000 active; AID 624297; further: potency means the concentration at half of the fitted maximal effect; % of control where 0% means no effect; nearly all actives have a fitted effect of over 55% in size
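SW480 cells exposed to compounds for 48 hr at 37 C, 5% CO2, then Hoechst-stained 40 min. Nuclear DNA content imaged by fluorescence scanning (405 nm excitation, 500-530 nm emission); re-replication scored as increased high-intensity nuclei.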
MCF10A rerep – induces DNA re-replication in MCF 10a normal breast cells; MCF 10A DNA re-replication, Hoechst nuclear intensity, 48 h; Potency, µM (titrated, usually from 46.1 µM), inactives show top-dose activity, positive = re-replication, most hits filed as activators; 2.9% of 350,000 active; further: potency means the concentration at half of the fitted maximal effect; % of control where 0% means no effect; nearly all actives have a fitted effect of over 50% in size
Numbers without * were called inactive; ? = inconclusive; / = no result shown; [ ] = remark or other dose. Unless noted, the call rests on the fitted dose curve; in most records, active means well fitted activation curve with a large enough effect; inconclusive means small, poorly fitted or top-dose-only effect; inactive means no such curve, though single readings can be large or run the other way.

SMILES | Giardia killer | uPA generation | SW480 rereplic | MCF10A rerep
O=C(N/N=C/c1cc(Cl)ccc1O)c1ccc(Br)cc1 | 10 | -12% | 1.6µM* | 14%
Cc1cc(C(=O)CN2C(=O)C(=O)N(Cc3ccco3)C2=O)c(C)n1CCc1ccc(F)cc1 | 5 | ? | ? | ?
O=C(CNC(=O)C(c1ccccc1)c1ccccc1)OCC(=O)c1cccc2ccccc12 | -24 | / | / | /
N=c1c(C(=O)NCc2ccccc2)cc2c(=O)n3ccccc3nc2n1Cc1ccco1 | 2 | -6% | 16µM* | 13µM*
CCN1C(=O)c2cccc3c(S(=O)(=O)Nc4ccccc4)ccc1c23 | 3 | -6% | 13% | 23µM*
C=CCn1c(NC(=O)c2ccccc2Cl)c(C#N)c2nc3ccccc3nc21 | -20 | 0% | 18µM* | 16µM*
O=C1c2ccc3c4c(ccc(c24)C(=O)N1c1cccc(O)c1)C(=O)N(c1cccc(O)c1)C3=O | -14 | ? | 2.6µM* | 13µM*
Cc1nn(Cc2ccccc2Cl)c(C)c1NC(=O)c1cc(-c2ccc(F)cc2)on1 | -5 | / | -4% | 4.1µM*
Cc1cc(S(=O)(=O)N2CCOCC2)ccc1OCC(=O)NCCCn1ccnc1 | 6 | 4% | ? | 0%
COc1cccc2c(=O)c(SC(F)(F)C(F)C(F)(F)F)c(C)[nH]c12 (stereo unspecified) | -3 | -14% | 16µM* | ?
O=C(NC(=O)N1CCN(c2cccc(Cl)c2)CC1)c1ccc(Cl)cc1 | -1 | -3% | 0% | 5.2µM*
O=C(O)c1ccc(CN2C(=O)CSC2=S)cc1 | 6 | -3% | 14% | 5.2µM*
CN(C(=O)c1ccc(NC(=O)Cc2ccc(NC(=O)C3CCCN(S(=O)(=O)c4cccc([N+](=O)[O-])c4)C3)cc2)cc1)C1CCCC1 (stereo unspecified) | ? | 7% | ? | -4%
CC(SC(C)C(=O)NN=Cc1cccc(F)c1)C(=O)NN=Cc1cccc(F)c1 (stereo unspecified) | -11 | 3% | 9% | 10%
O=C(Nc1ccc(CN2CCCCC2)cc1)Nc1ccccc1Cl | 6 | -12% | 3% | 18%
O=C1OCC2=C1C(c1ccc(F)cc1)c1cc3c(cc1N2)OCO3 (stereo unspecified) | -19 | -12% | 0.16µM* | ?
O=c1c2cccc3c2c(nn1CN1CCOCC1)-c1ccccc1-3 | 4 | -9% | -1% | ?
CC(C)(C)OC(=O)N1CCC(C(=O)Nc2ccc(C(=O)NC3CC3)cc2)CC1 | 11 | 9% | -2% | 0%
Cn1nc(-c2ccc(Cl)cc2)nc2c(=O)n(C)c(=O)nc1-2 | -103* | / | / | /
O=C(Nc1cc(OC(=O)C(F)(F)F)c2nonc2c1OC(=O)C(F)(F)F)C(F)(F)F | -6 | / | / | /
Cc1nn(Cc2c(F)cccc2Cl)c(C)c1NC(=O)C1CC1 | 7 | 5% | 0.52µM* | 1%
C/C1=C\CCC2C(/C=C(\C)CC1)OC(=O)C2CN1CCCCC1 (stereo unspecified) | 10 | -17% | 21µM* | ?
CC(=O)Nc1cccc(C(=O)/C=C/c2ccc(C)cc2)c1 | -5 | -10% | ? | 21µM*
Cc1ccc(C(=O)NCC(=O)Nc2ncccc2C)s1 | 22 | 5% | -148% | -8%
Cc1ccc(OCCCN2CCOCC2)cc1 | -4 | -1% | -2% | 3%
SMILES | Giardia killer | uPA generation | SW480 rereplic | MCF10A rerep
CC(C)C(=O)NNC(=O)CSc1nnnn1C(C)C | 2 | 15% | -1% | 1%
CN(C)CC(CCC(CN(C)C)C(O)(c1ccccc1)c1ccccc1)C(O)(c1ccccc1)c1ccccc1 (stereo unspecified) | 3 | -17% | ? | 21µM*
CCCC[C@H]1CCCO[C@@](C(=O)NCc2cc(C)n(C)n2)(C(F)(F)F)C1 | -11 | / | / | /
COc1cc(/C=N/NC(=O)c2cccc([N+](=O)[O-])c2)ccc1OCc1ccccc1 | -3 | / | -7% | 1%
Cc1ccc(C2Oc3ccccc3C3=C2C(c2cccs2)n2ncnc2N3)cc1 (stereo unspecified) | 2 | -7% | ? | 5.8µM*
CC(C)(Cc1c[nH]c2ccccc12)NCC(O)COc1ccccc1C#N (stereo unspecified) | / | / | ? | 2%
COc1ccccc1N(CC(=O)NCC1CCCO1)C(=O)CNS(=O)(=O)c1ccc(C)cc1 (stereo unspecified) | -3 | / | -9% | 2%
C[C@@H](CO)[C@H](/C=C/c1ccccc1)CCO[Si](c1ccccc1)(c1ccccc1)C(C)(C)C | -16 | / | / | /
CC1=CN2C(=N)/C(=C\c3cn(CCCOc4ccccc4)c4ccccc34)C(=O)N=C2S1 | -16 | 3% | / | 3.7µM*
Cc1ccc(S(=O)(=O)N2CCN(C(=O)COC(=O)CCOc3ccc(C(C)(C)C)cc3)CC2)cc1 | -21 | -4% | 18µM* | 4%
CC(=O)[C@@H]1[C@@H](C(=O)c2ccc(C)cc2)[C@]2(C(=O)Nc3ccccc32)[C@H]2C=Cc3cc(F)ccc3N12 | 3 | -6% | ? | 16µM*
CC(O)CC(C(=O)NNc1ccccc1)C(=O)NNc1ccccc1 (stereo unspecified) | 9 | 4% | 0% | ?
COCCN1CCN(c2cc(-c3ccccc3)nc3cc(-c4cccc(F)c4)nn23)CC1 | -11 | 8% | ? | 21µM*
CCN1CC(C)(C)N(C(=O)c2ccccc2)CC1(C)C | 16 | 3% | -2% | 0%
COc1cc2c(cc1OC)C1(Nc3c-2c(Cc2ccccc2)nn3-c2ccccc2)C(=O)Nc2ccccc21 (stereo unspecified) | 4 | 16% | ? | 6.5µM*
O=c1oc2ccc(Br)cc2cc1S(=O)(=O)c1ccc(F)cc1 | 14 | -2% | 28% | 5.2µM*
COc1ccc(C2/C=C\CN(C(=O)C3CCCCC3)C(C)C(=O)N2Cc2ccc(F)cc2)cc1 (stereo unspecified) | 6 | / | / | /
COc1ccccc1NC(=O)Cc1nnc(SCC(=O)c2ccccc2)n1C | 12 | -1% | -2% | -6%
Cc1csc(=O)n1CC(=O)OCC(=O)c1c(N)n(C)c(=O)n(C)c1=O | -21 | 1% | -57% | -2%
Cc1cc(NC(=O)CSc2nc3c(cc2C#N)CCC3)no1 | 0 | -5% | 15µM* | ?
Cc1ccc(-c2nnn(CC(=O)Nc3nnc(C(C)C)s3)n2)cc1 | 1 | 4% | ? | 2%[9.22 µM]
COc1ccc(-c2sc3ccccc3c2/C=C/c2ccncc2)cc1 | -22 | -11% | 1% | 7.3µM*
Cc1ccc(CNC(=O)c2cc3c(=O)n4ccccc4nc3n(Cc3ccco3)c2=N)cc1 | 2 | 0% | 16µM* | 7.9µM*
CC(C)[C@H](NC(=O)OCc1ccccc1)C(=O)OCC(=O)N1C(C)CCCC1C (stereo partly specified) | -12 | 0% | 7% | 18%
CCCc1ccc(OCC(O)CN2CCCC2)cc1 (stereo unspecified) | 9 | -8% | -2% | 15µM*
O=C(Nc1ccccc1N1CCCCC1)c1ccc([N+](=O)[O-])o1 | ? | -2% | ? | ?
C/C(=N\NC(=O)CSCc1ccccc1Cl)c1cc(O)ccc1O | -8 | 2.5µM* | ? | ?
O=C(Nc1cc(-c2ccccc2)[nH]n1)c1ccccc1 | 7 | -4% | 9.2µM* | ?

Screens deposited in PubChem BioAssay by National Center for Advancing Translational Sciences (NCATS).
